GSH bead fluor = compound fluorescence on glutathione beads, profiling panel, artefact control, biophysical, 488/530 nm, flow cytometry. GSH beads flow cytometry, compound fluorescence 488/530 nm; hits give high values. fluorescence (KMESF) at 10 µM. actives 0.25% (n = 190,000). AID 1776, 2009; in the data active = fluorescence above about 89;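 also: glutathione beads carrying GST-tagged Bcl family fusion proteins plus one bare bead set; values are compound well signal with DMSO vehicle wells as background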
Avidin fluor = green autofluorescence of compounds with avidin beads – biophysical, 488/530 nm, flow cytometry, artefact control, profiling panel; compound fluorescence 488/530 nm; hits give high values; fluorescence (KMESF) at 10 µM; actives 0.38% (n = 220,000); in the data active = fluorescence above about 47
RGS8-Gao reg = RGS8-Galphao binding modulators, primary screen, biochemical, multiplexed bead flow cytometry; Guanine nucleotide-binding protein G(o) subunit alpha (Homo sapiens), P09471; actives lie on both sides; response (percent of control binding), % at 10 µM; actives 0.34% (n = 220,000); in the data active = response below about 60% or above about 140%; inactive = in between;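 also: Galphao activated as the GDP aluminium fluoride complex binding bead-coupled RGS8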
Target sequence (P09471 whole entry, looked up): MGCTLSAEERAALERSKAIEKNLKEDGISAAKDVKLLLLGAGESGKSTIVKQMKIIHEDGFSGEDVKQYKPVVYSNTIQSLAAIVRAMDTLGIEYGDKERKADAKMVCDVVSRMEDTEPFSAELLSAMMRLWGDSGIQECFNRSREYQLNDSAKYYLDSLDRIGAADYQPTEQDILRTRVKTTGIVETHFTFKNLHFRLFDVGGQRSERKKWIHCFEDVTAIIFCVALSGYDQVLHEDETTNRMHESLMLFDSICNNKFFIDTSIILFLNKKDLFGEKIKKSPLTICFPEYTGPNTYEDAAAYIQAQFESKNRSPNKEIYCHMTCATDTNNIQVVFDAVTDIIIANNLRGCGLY
RGS4-Gao reg = modulators of RGS4 binding to Galphao, primary screen, biochemical, multiplexed bead flow cytometry | Guanine nucleotide-binding protein G(o) subunit alpha (Homo sapiens), P09471 | actives lie on both sides | binding response (% of control), % at 10 µM | actives 0.33% (n = 220,000); in the data active = binding response below about 49% or above about 150%; inactive = in between;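 also: fluorescent Galphao activated with aluminum fluoride binding bead-coupled RGS4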
RGS16-Gao = modulators of RGS16 binding to Galphao, primary screen, biochemical, human proteins, multiplexed bead flow cytometry; actives 0.38% (n = 220,000); binding response (% of control), % at 10 µM; bead-based flow cytometry RGS16-Galphao binding, fluorescence; actives lie on both sides; Regulator of G-protein signaling 16 (Homo sapiens) + Guanine nucleotide-binding protein …;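 also: Galphao activated by GDP with aluminum fluoride before binding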
RGS7-Gao = RGS7-Galphao binding modulators, primary screen, biochemical, multiplexed bead flow cytometry. Guanine nucleotide-binding protein G(o) subunit alpha (Homo sapiens), P09471. actives lie on both sides. binding response (% of control), % at 10 µM. actives 0.35% (n = 220,000). AID 1439, 2008; in the data active = binding response below about 49% or above about 150%; inconclusive = no clear call, values can overlap the other calls; inactive = in between;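 also: fluorescent Galphao held in activated GDP-AlF4 state binding bead-coupled RGS7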
RGS4-Gao HTS = modulators of RGS–Galpha-o binding, primary screen, biochemical, multiplexed beads, flow cytometry, RGS4/7/8/16/19; multiplexed bead flow cytometry; shares compounds with RGS16-Gao; RGS4–Galpha-o binding response, % at 10 µM; actives 99% (n = 1,600); AID 1504, 2009;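 also: fluorescently labeled Galpha-o bound to GDP with aluminium fluoride binding biotinylated RGS beads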
Biotin-avidin = disruption of biotin probe capture by avidin, counter-screen for RGS protein interaction modulators, biochemical, flow cytometry, bead-based; shares compounds with RGS16-Gao; streptavidin beads, fluorescein-biotin binding; inhibition, % at 10 µM; 1,700 tested, under 10 active;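 active = inhibition above 50%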;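 also: median green fluorescence of gated singlet beads compared with DMSO control wells; 0% = DMSO wells and 100% = complete loss of bead fluorescence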
RGS8-Gao single = RGS8-Galphao binding modulators, confirmation, biochemical, multiplexed bead flow cytometry, single concentration; shares compounds with RGS16-Gao; AID 1836, 2009; binding response (% of control), % at 10 µM; actives 3% (n = 1,700); bead-based flow cytometry RGS8-Galphao binding, fluorescence; actives lie on both sides; in the data active = binding response below about 72% or above about 130%; inactive = in between;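 also: Galphao activated as GDP AlF4 complex before binding bead RGS8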
RGS7-Gao single = RGS7-Galphao binding modulators, confirmation, biochemical, multiplexed bead flow cytometry, single concentration; AID 1837, 2009; bead-based flow cytometry RGS7-Galphao binding; actives lie on both sides; actives 7.8% (n = 1,700); shares compounds with RGS16-Gao; response (percent of control binding), % at 10 µM; in the data active = response below about 75% or above about 130%; inactive = in between;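 also: fluorescent Galphao activated with GDP and aluminum fluoride binding bead-coupled RGS7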
RGS16-Gao single = modulators of RGS16-Galphao protein binding, confirmation, biochemical, single concentration, multiplexed bead flow cytometry | shares compounds with RGS16-Gao | bead-based flow cytometry; actives lie on both sides | response (% of control binding), % at 10 µM | actives 4% (n = 1,700) | AID 1838, 2009; in the data active = response below about 74% or above about 130%; inactive = in between;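 also: Galphao activated as the GDP aluminium fluoride complex binding bead-coupled RGS16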
RGS4-Gao confirm = modulators of RGS4-Galphao protein binding, confirmation, biochemical, single concentration, multiplexed bead flow cytometry; binding response (% of control), % at 10 µM; shares compounds with RGS16-Gao; AID 1840, 2009; actives lie on both sides; actives 4% (n = 1,700); in the data active = binding response below about 74% or above about 130%; inactive = in between
RGS19-Gao single = regulators of RGS19-Galphao binding, confirmation, biochemical, single point, multiplexed bead flow cytometry | shares compounds with RGS16-Gao | bead-based flow cytometry RGS19-Galphao binding; actives lie on both sides | response (percent of control binding), % at 10 µM | actives 5% (n = 1,700); in the data active = response below about 50% or above about 160%; inactive = in between;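 also: 100% = no compound control and 0% = blank background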
Target sequence (P09471 whole entry, looked up): as above
Target sequence (P49795 whole entry, looked up): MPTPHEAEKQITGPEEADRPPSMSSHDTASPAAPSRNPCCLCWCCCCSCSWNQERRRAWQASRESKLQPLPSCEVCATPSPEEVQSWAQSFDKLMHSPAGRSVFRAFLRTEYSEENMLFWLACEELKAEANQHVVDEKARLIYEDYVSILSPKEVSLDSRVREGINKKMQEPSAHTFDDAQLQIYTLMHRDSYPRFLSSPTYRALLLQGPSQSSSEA
* hit, by the source's call; [ ] = dose if it differs, or a comment. Rows were chosen to be rich in hits. Some 1.2% of all compounds tested hit in one or more screens of this group. Unless noted, no rule for the calls is given here.

How did Cc1ccc2cc3cc(C(=O)N4CCN(Cc5ccccc5)CC4)sc3nc2c1 do in these assays?
GSH bead fluor: 231*; Avidin fluor: 69*; RGS8-Gao reg: 124; RGS4-Gao reg: 172*[activator]; RGS16-Gao: 193*[activator]; RGS7-Gao: 162*[activator]; Biotin-avidin: 0; RGS8-Gao single: 99; RGS7-Gao single: 94; RGS16-Gao single: 97; RGS4-Gao confirm: 95; RGS19-Gao single: 90

What do the screens show for `Cc1ccc(NC(=O)CSc2nnc(CN3CCOCC3)n2C)cc1C`?
GSH bead fluor: 21; Avidin fluor: 6; RGS8-Gao reg: 102; RGS4-Gao reg: 93; RGS16-Gao: 101; RGS7-Gao: 95

How did Cc1ccc(S(=O)(=O)NC(=O)Nc2ncc3c(n2)CC(c2ccco2)CC3=O)cc1 (configuration not stated) do in these assays?
GSH bead fluor: 8; Avidin fluor: 2; RGS8-Gao reg: 63; RGS4-Gao reg: 79; RGS16-Gao: 14*; RGS7-Gao: 77; RGS4-Gao HTS: 79*; Biotin-avidin: 0; RGS8-Gao single: 102; RGS7-Gao single: 107; RGS16-Gao single: 102; RGS4-Gao confirm: 103; RGS19-Gao single: 93

Results for Fc1cccc(COc2ccccc2C(=S)N2CCCC2)c1 ?
GSH bead fluor: 14; Avidin fluor: 12; RGS8-Gao reg: 99; RGS4-Gao reg: 101; RGS16-Gao: 103; RGS7-Gao: 100

Results for CC(NC(=O)Nc1ccccc1F)C(C)(C)C (configuration not stated) ?
GSH bead fluor: 13; Avidin fluor: 11; RGS8-Gao reg: 100; RGS4-Gao reg: 99; RGS16-Gao: 99; RGS7-Gao: 101

Results for CCn1c(Sc2nc(C)nc3scc(-c4cccs4)c23)n[nH]c1=O ?
GSH bead fluor: 41; Biotin-avidin: 0; RGS8-Gao single: 99; RGS7-Gao single: 101; RGS16-Gao single: 97; RGS4-Gao confirm: 101; RGS19-Gao single: 85

Results for O=C(C[n+]1cccc(CNC(=O)c2ccc(OC(F)F)cc2)c1)Nc1cccc(C(F)(F)F)c1 ?
GSH bead fluor: 9; Avidin fluor: 4; RGS8-Gao reg: 106; RGS4-Gao reg: 105; RGS16-Gao: 107; RGS7-Gao: 104

Results for O=C(Cn1c(C(F)(F)F)nc2ccccc21)Nc1ccccc1N1CCOCC1 ?
GSH bead fluor: 35; Avidin fluor: 8; RGS8-Gao reg: 54*; RGS4-Gao reg: 48*; RGS16-Gao: 42; RGS7-Gao: 45*; Biotin-avidin: 0; RGS8-Gao single: 99; RGS7-Gao single: 102; RGS16-Gao single: 100; RGS4-Gao confirm: 103; RGS19-Gao single: 103

Results for CC(C)n1c(NCCO)nc2ccccc21 ?
GSH bead fluor: 13; Avidin fluor: 7; RGS8-Gao reg: 57*; RGS4-Gao reg: 49*; RGS16-Gao: 49; RGS7-Gao: 37*; Biotin-avidin: 3; RGS8-Gao single: 104; RGS7-Gao single: 96; RGS16-Gao single: 100; RGS4-Gao confirm: 100; RGS19-Gao single: 98

What do the screens show for `COc1cccc2c1NC(C(=O)O)C1CC=CC21` (configuration not stated)?
GSH bead fluor: 6; Avidin fluor: 6; RGS8-Gao reg: 54*; RGS4-Gao reg: 70; RGS16-Gao: 63; RGS7-Gao: 36*; RGS4-Gao HTS: 70*; Biotin-avidin: 0; RGS8-Gao single: 100; RGS7-Gao single: 76; RGS16-Gao single: 96; RGS4-Gao confirm: 89; RGS19-Gao single: 94

Results for Cc1cc(C)n(C(N)=NC(=O)c2ccc([N+](=O)[O-])cc2)n1 ?
Avidin fluor: 1; RGS8-Gao reg: 54*; RGS4-Gao reg: 35*; RGS16-Gao: 36; RGS7-Gao: inconclusive; Biotin-avidin: 1; RGS8-Gao single: 99; RGS7-Gao single: 95; RGS16-Gao single: 99; RGS4-Gao confirm: 98; RGS19-Gao single: 98

What do the screens show for `CCCCOCP(=O)(CCCC)COCCCC`?
GSH bead fluor: 28; Avidin fluor: 1; RGS8-Gao reg: 32*; RGS4-Gao reg: 24*; RGS16-Gao: -1; RGS7-Gao: 25*; Biotin-avidin: 1; RGS8-Gao single: 102; RGS7-Gao single: 104; RGS16-Gao single: 102; RGS4-Gao confirm: 102; RGS19-Gao single: 97

What do the screens show for `NS(=O)(=O)c1ccc(S(=O)(=O)N2CCCC2)cc1`?
GSH bead fluor: 25; Avidin fluor: 7; RGS8-Gao reg: 97; RGS4-Gao reg: 102; RGS16-Gao: 89; RGS7-Gao: 104

Source: PubChem BioAssay (NMMLSC)
